According to PubChem BioAssay:
For part of these data: Potency and affinity values are given separately. Activity calls are given as the source filed them. A call without a number means that no potency is given here. Unless noted, how the calls were made is not given here.

How the values were obtained:
[1] = target: Cell division control protein 42 homolog (Homo sapiens) (UniProt P60953); test: inhibition of fluorescent GTP binding to constitutively active Cdc42 – biochemical, multiplex bead flow cytometry, Bodipy-FL-GTP, dose response (AID 1333;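 active means fitted half-maximal concentration within the tested dose range, moderate curve steepness, a statistically real signal drop, and little compound fluorescence or tag-binding interference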)
[2] = target: Cell division control protein 42 homolog (Homo sapiens) (UniProt P60953); test: inhibition of fluorescent GTP binding to wildtype Cdc42 – biochemical, multiplex bead flow cytometry, Bodipy-FL-GTP, dose response (AID 1334;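 active means fitted half-maximal concentration within the tested range, moderate curve steepness, significant signal drop, and little compound fluorescence or bead-linkage interference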); details: bead-based flow cytometry, Bodipy-FL-GTP binding to GST-Cdc42; at 100 µM (top of the series) unless noted
[3] = target: GTPase HRas (Homo sapiens) (UniProt P01112); test: Ras wt fluorescent GTP loading blockade – biochemical, wildtype, multiplex bead flow cytometry, dose response (AID 1335;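 active means fitted half-maximal concentration within 10 nM to 100 µM, steepness 0.5 to 2, significant signal drop, low assay interference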); details: bead-based flow cytometry, Bodipy-GTP binding to GST-Ras; at 100 µM (top of the series) unless noted
[4] = tested on: Ras-related protein Rab-7a (dog), GTP binding; test: blockers of fluorescent GTP binding to Rab7 – biochemical, wildtype, multiplex bead flow cytometry, dose response (AID 1336)
[5] = target: Ras-related C3 botulinum toxin substrate 1 (Homo sapiens) (UniProt P63000); test: inhibition of wildtype Rac1 nucleotide loading – biochemical, multiplex bead flow cytometry, dose response (AID 1340;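 active means dose curve with midpoint inside tested range, moderate steepness, plateau gap beyond fit error, low compound glow and bead-link interference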); details: GST-Rac1 beads, Bodipy-FL-GTP binding; at 100 µM (top of the series) unless noted
[6] = target: GTPase HRas (Homo sapiens) (UniProt P01112); test: blockade of GTP loading onto mutant Ras – biochemical, activated mutant, multiplex bead flow cytometry, dose response (AID 1341;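 active means dose-response curve with midpoint inside the tested range, moderate steepness, significant amplitude and little compound fluorescence or bead-attachment interference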;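 further: GST-tagged constitutively activated Ras mutant immobilized on beads and multiplexed with other GTPases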)

Sequence of GTPase HRas (Homo sapiens) (P01112 whole entry, looked up): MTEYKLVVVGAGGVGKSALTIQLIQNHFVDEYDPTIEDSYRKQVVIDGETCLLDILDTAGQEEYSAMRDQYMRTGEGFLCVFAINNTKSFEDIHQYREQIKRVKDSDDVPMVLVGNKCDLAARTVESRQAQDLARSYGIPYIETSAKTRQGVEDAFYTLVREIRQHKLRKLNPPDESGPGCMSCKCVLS
Sequence of Cell division control protein 42 homolog (Homo sapiens) (P60953 whole entry, looked up): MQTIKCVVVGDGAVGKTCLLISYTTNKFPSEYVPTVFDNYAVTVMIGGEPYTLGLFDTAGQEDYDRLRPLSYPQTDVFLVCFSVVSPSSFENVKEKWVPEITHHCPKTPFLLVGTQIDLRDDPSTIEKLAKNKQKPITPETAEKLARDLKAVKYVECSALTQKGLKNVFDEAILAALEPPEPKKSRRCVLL

| SMILES | outcome [1] | fluorescence, percent of control (lower = inhibition) [2] | GTP binding, percent of control [3] | outcome [4] | GTP binding signal, raw median fluorescence (lower = inhibition) (MCF (arbitrary fluorescence units)) [5] | outcome [6] |
| --- | --- | --- | --- | --- | --- | --- |
| O=C(O)c1cn(CCOc2ccccc2Cl)c2ccccc12 | inactive | 99.8% | 110% | inactive | 86 | inactive |
| CCCCCCCCCCCC(=O)c1c(O)cccc1O | inactive | 28.4% | 79.8% | inactive | 241 | inactive |
| CCOC(=O)c1ccc2ncc(-c3ccccc3)nc2c1 | inactive | 33.5% | 79.4% | inactive | 259 | inactive |
| N#C/C(=C\c1ccccc1)c1nc2ncccc2[nH]1 | inactive | 36.8% | 82.5% | inactive | 276 | inactive |
| Cn1nnnc1Sc1ncnc2scc(-c3ccc(F)cc3)c12 | inactive | 52.2% | 64.5% | inactive | 210 | inactive |
| COc1ccccc1OCCn1cc(C(=O)O)c2cccc(Cl)c21 | inactive | 53.4% | 199% | inactive | 56.2 | inactive |
| O=c1c2ccccc2nc2c3ccccc3c(NCc3cccnc3)nn12 | inactive | 27.9% | 71.5% | inactive | 157 | inactive |
| Cc1nnc2ccc(-c3cccc(NC(=O)c4ccc(Br)o4)c3)nn12 | inactive | 34.5% | 81.8% | inactive | 206 | inactive |
| Nc1c(S(=O)(=O)c2cccs2)c2nc3ccccc3nc2n1/N=C/c1cccc(O)c1 | inactive | 30.6% | 77.3% | inactive | 101 | inactive |
| CC(=O)N1C(=O)/C(=C2\SC(=S)N(NC(=O)c3ccc(O)cc3)C2=O)c2ccccc21 | inactive | 31.6% | 70.8% | inactive | 155 | inactive |
| COc1cc2ccccc2cc1C(=O)NC(=S)Nc1cccc(C(=O)O)c1 | inactive | 33.8% | 83.3% | inactive | 174 | inactive |
| Cc1cc2ncn(CCC(=O)NC(C)(C)C)c2cc1C | inactive | 40% | 88.1% | inactive | 320 | inactive |
| Cc1cc(OCCSc2nc3ccccc3n2CC(=O)O)ccc1Cl | inactive | 58.4% | 85.5% | inactive | 29.6 | inactive |
| Cc1cc(C(=O)CN2C(=O)C(=O)N(Cc3ccccc3)C2=O)c(C)n1-c1ccccc1F | inactive | 34.9% | 81.4% | inactive | 260 | inactive |
| Cc1c(C=O)c2ccccn2c1C(=O)c1ccc(Cl)c([N+](=O)[O-])c1 | inactive | 31.5% | 78.3% | inactive | 247 | inactive |
| CC(SC(=S)N(C)Cc1cccs1)C(=O)O (stereo not given) | inactive | 83.3% | 79.5% | inactive | 312 | inactive |
| O=C(Oc1c(Br)cc(C(=S)N2CCOCC2)cc1Br)c1ccc(Cl)cc1 | inactive | 29.7% | 85% | inactive | 217 | inactive |
| COc1ccc(/C=C(/C#N)C(=O)Nc2ccc(O)cc2)cc1C(=O)O | inactive | 29.4% | 74.4% | inactive | 177 | inactive |
| Cc1ccc(CSCc2ccc(C(=O)O)o2)cc1 | inactive | 50.3% | 74.2% | inactive | 28.2 | inactive |
| Cc1nc2nc(SCC(=O)O)nn2c(C)c1Cc1c(F)cccc1Cl | inactive | 28.4% | 75.3% | inactive | 221 | inactive |

| SMILES | outcome [1] | fluorescence, percent of control (lower = inhibition) [2] | GTP binding, percent of control [3] | outcome [4] | GTP binding signal, raw median fluorescence (lower = inhibition) (MCF (arbitrary fluorescence units)) [5] | outcome [6] |
| --- | --- | --- | --- | --- | --- | --- |
| CNc1ncc(C(=O)c2ccc(Br)cc2)s1 | inactive | 37.3% | 85.2% | inactive | 277 | inactive |
| O=C(CN1CCN(CCOCCO)CC1)N1c2ccccc2Sc2ccc(Cl)cc21 | inactive | 37.7% | 82.2% | inactive | 266 | inactive |
| O=C(NNc1nc(-c2ccccc2)c2cc(Br)ccc2n1)c1ccc(S(=O)(=O)N2CCOCC2)cc1 | inactive | 40.3% | 53.5% | inactive | 124 | inactive |
| COc1ccccc1-n1cc([C@@H]2C[C@H]3CN(c4ccccc4)C(=O)[C@]34CCCN24)cn1 | inactive | 71.8% | 119% | inactive | 293 | inactive |
| CC(=O)c1ccc(N2CCN(C(=O)c3ccc4c(=O)n(-c5ccccc5)c(=O)[nH]c4c3)CC2)cc1 | inactive | 35.7% | 84.8% | inactive | 304 | inactive |
| COc1ccc(C=O)cc1CSc1ncccc1C(=O)O | inactive | 61.6% | 88.9% | inactive | 33.8 | inactive |
| CN1CCN(S(=O)(=O)c2cccc(C(=O)Nc3sc4c(c3C(N)=O)CCCC4)c2)CC1 | inactive | 43.6% | 57.3% | inactive | 150 | inactive |
| Nc1c([N+](=O)[O-])cc(-c2cnc[nH]2)cc1[N+](=O)[O-] | inactive | 38.5% | 81.1% | inactive | 190 | inactive |
| O=S1(=O)N=C(N=Nc2c(O)[nH]c3ccccc23)c2ccccc21 | inactive | 27.7% | 62.5% | inactive | 129 | inactive |
| COc1cc(/C=C2/C(C)=C(C#N)c3nc(N)c(C#N)c(C)c32)ccc1OCC(=O)O | inactive | 25.9% | 62% | inactive | 161 | inactive |
| CCC1CCCCN1S(=O)(=O)c1ccc(NC(=O)CSc2ncccc2C(=O)O)cc1 (stereo not given) | inactive | 43.1% | 57.5% | inactive | 109 | inactive |
| O=C(CSc1ccc2nnc(-c3cccs3)n2n1)N1CCCC1 | inactive | 33% | 74.6% | inactive | 178 | inactive |
| O=C(Nc1cc(S(=O)(=O)Nc2ccccc2Cl)ccc1O)c1sc2cc(Cl)ccc2c1Cl | inactive | 35.5% | 81.2% | inactive | 248 | inactive |
| COC(=O)COc1ccc(/C=N/NC(=O)c2ccc(N(Cc3ccccc3)S(C)(=O)=O)cc2)cc1 | inactive | 39.7% | 55.5% | inactive | 124 | inactive |
| O=[N+]([O-])c1ccccc1/C=C/C=N/n1c(-c2ccco2)n[nH]c1=S | inactive | 28.1% | 72.9% | inactive | 221 | inactive |
| O=c1c2ccc([N+](=O)[O-])cc2ncn1CCOc1ccccc1 | inactive | 48.1% | 95.3% | inactive | 188 | inactive |
| O=C(O)c1cc(-c2ccc(/C=C3\NC(=O)N(c4ccc(Cl)cc4)C3=O)o2)ccc1Cl | inactive | 25.6% | 66.3% | inactive | 160 | inactive |
| O=C(O)c1ccc2c3c(cccc13)C(=O)N(OS(=O)(=O)c1ccccc1)C2=O | inactive | 33.5% | 78.2% | inactive | 191 | inactive |
| Cn1c(SCC(=O)Nc2cc(C(C)(C)C)nn2-c2ccccc2)nc2ccccc21 | inactive | 46.2% | 64.7% | inactive | 0 | inactive |
| CCOC(=O)c1cc(C(=O)OCC)c2ccccn2c1=O | inactive | 42.1% | 87.2% | inactive | 246 | inactive |

| SMILES | outcome [1] | fluorescence, percent of control (lower = inhibition) [2] | GTP binding, percent of control [3] | outcome [4] | GTP binding signal, raw median fluorescence (lower = inhibition) (MCF (arbitrary fluorescence units)) [5] | outcome [6] |
| --- | --- | --- | --- | --- | --- | --- |
| O=C(Cn1cnc2c(nnn2Cc2ccccc2F)c1=O)NCC1CCCO1 (stereo not given) | inactive | 51.6% | 63.1% | inactive | 208 | inactive |
| CCOc1ccc(-n2nc3c(SCCN4CCCC4)nnc(C)c3c2C)cc1 | inactive | 57.3% | 71.4% | inactive | 230 | inactive |
| Cc1sc2ncnc(N/N=C/c3ccc(O)cc3)c2c1C | inactive | 27.2% | 64.8% | inactive | 312 | inactive |
| COc1cccc(-c2cc(C(F)(F)F)c(C#N)c(=O)[nH]2)c1 | inactive | 30% | 75.7% | inactive | 230 | inactive |
| COc1ccc(C(=O)O)c(OCc2c(C)cccc2C)c1 | inactive | 59% | 208% | inactive | 55.5 | inactive |
| CC(C)(C)c1ccc(OCCSc2nc3ccccc3n2CC(=O)O)cc1 | inactive | 52.3% | 87.1% | inactive | 35.4 | inactive |
| COc1ccc(S(=O)(=O)Cc2ccc(C(=O)N3CCN(c4cc(Cl)ccc4C)CC3)o2)cc1 | inactive | 35.1% | 57.4% | inactive | 148 | inactive |
| Oc1ccc(NC(=S)N=Nc2c(O)[nH]c3ccc(Br)cc23)cc1 | inactive | 33.1% | 78.4% | inactive | 200 | inactive |
| Cc1cc(C(F)(F)F)c(C#N)c(SCC(=O)Nc2nc3ccccc3s2)n1 | inactive | 89.9% | 105% | inactive | 188 | inactive |
| O=C(C#Cc1ccccn1)c1ccc([N+](=O)[O-])cc1 | inactive | 51% | 162% | inactive | 56.2 | inactive |
| N#C/C(=C\c1cccnc1)c1nc2ccccc2[nH]1 | inactive | 32.6% | 82.7% | inactive | 251 | inactive |
| CCN1/C(=C/c2ccc3cc(C)ccc3[n+]2C)Sc2ccc3sccc3c21 | inactive | 41.6% | 74.4% | inactive | 263 | inactive |
| Cc1cc(-c2n[nH]c(=S)n2/N=C/C(Cl)=C/c2ccccc2)n[nH]1 | inactive | 33.9% | 78.7% | inactive | 229 | inactive |
| CCOc1ccc2ccccc2c1/C=N/n1cncn1 | inactive | 86.7% | 156% | inactive | 179 | inactive |
| CSc1ccc(/C=N/NC(=O)c2cc(O)cc(O)c2)cc1 | inactive | 33.1% | 58.6% | inactive | 160 | inactive |
| COc1ccc(O)c(-c2cc(C(F)(F)C(F)F)nc(-c3ccccc3)n2)c1 | inactive | 106% | 177% | inactive | 183 | inactive |
| COc1ccc(S(=O)(=O)N2CCOCC2)cc1C(=O)Nc1nc2ccccc2s1 | inactive | 46.1% | 55.9% | inactive | 153 | inactive |
| Cc1cc(OCc2ccc(C(=O)O)o2)ccc1Cl | inactive | 57.7% | 85.2% | inactive | 31.8 | inactive |
| COc1ccc(CNc2nc3c(c(=O)n(Cc4ccc(Cl)cc4)c(=O)n3C)n2C)cc1 | inactive | 29.3% | 80.3% | inactive | 228 | inactive |
| Nc1[nH]c(=S)nc2nc(-c3ccccc3)c(-c3ccccc3)nc12 | inactive | 33.9% | 81.4% | inactive | 198 | inactive |
